Tau fluor counter: counter-screen for tau fibril formation inhibitors | Potency, µM (top dose mostly 57.7 µM), for inactives: at the top dose activity change, negative = decrease | tau K18 P301L Alexa594 fluorescence, heparin fibrillization | AID 1463 | hit rate 0.93% among 280,000; also: nearly all actives have a fitted effect of over 55% in size
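Human tau K18 P301L (15 uM unlabeled, 0.24 uM Alexa 594-labeled) in 100 mM sodium acetate pH 7 with 20 uM heparin, 6 hr at 37 C. ThT 30 uM added, 1 hr ambient; Alexa 594 FP and total fluorescence read at 555/632 nm.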
Tau ThT inhib: blocks human tau fibril formation measured by thioflavin T; hit rate 2.1% among 270,000; Potency, µM (doses to about 57.4 µM), for the others: top-dose activity, negative = inhibition, most hits filed as inhibitors; P10636; recombinant tau K18 P301L (four-repeat tau fragment), heparin-induced fibrillization, ThT fluorescence; also: nearly all actives have a fitted effect of over 55% in size
Target sequence (P10636 561-689 P618L limits assumed): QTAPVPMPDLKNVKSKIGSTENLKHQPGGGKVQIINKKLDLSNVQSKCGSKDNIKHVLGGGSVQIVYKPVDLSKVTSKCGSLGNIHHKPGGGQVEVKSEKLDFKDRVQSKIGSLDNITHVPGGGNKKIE
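Aggregation was driven by heparin (20 uM final) acting on recombinant tau […] bearing P301L in 100 mM sodium acetate pH 7; fibrils were detected with Thioflavin T.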
RORg inh: blocks mouse ROR gamma transcriptional activity. P51450. Drosophila S2 Gal4-RORgamma UAS-luciferase reporter, 20 h. Potency, µM (top dose mostly 53.6 µM), for inactives: at the top dose activity change, negative = inhibition, actives largely listed as inhibitors. hit rate 5.4% among 310,000. AID 2551; also: nearly all actives have a fitted effect of over 60% in size
Target sequence (P51450 whole entry, looked up, the tested form may be a part): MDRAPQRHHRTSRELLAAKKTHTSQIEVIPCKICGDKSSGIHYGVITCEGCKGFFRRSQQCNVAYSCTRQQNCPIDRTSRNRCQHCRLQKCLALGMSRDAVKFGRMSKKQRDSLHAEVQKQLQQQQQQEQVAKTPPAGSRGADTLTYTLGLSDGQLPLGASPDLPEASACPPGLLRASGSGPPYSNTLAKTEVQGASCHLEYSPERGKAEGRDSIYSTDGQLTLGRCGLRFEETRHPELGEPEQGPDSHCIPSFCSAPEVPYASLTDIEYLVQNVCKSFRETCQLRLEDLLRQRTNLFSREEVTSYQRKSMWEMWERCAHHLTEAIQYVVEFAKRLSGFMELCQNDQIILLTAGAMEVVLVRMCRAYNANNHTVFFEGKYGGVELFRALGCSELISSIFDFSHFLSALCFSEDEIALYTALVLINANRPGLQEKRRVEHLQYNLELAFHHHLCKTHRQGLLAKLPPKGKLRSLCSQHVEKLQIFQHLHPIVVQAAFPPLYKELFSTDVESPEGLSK
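Drosophila Schneider cells stably carrying a metallothionein-driven Gal4 DBD–ROR gamma fusion and a UAS-Photinus luciferase reporter were exposed to compound for 1 hr, then induced with copper sulfate (700 uM final) for 20 hr at ambient temperature before luminescence reading.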
Gal4-VP16 FLuc: Gal4-VP16 reporter inhibition counter-screen. Potency, µM (highest dose often 53.6 µM), for the others: at the highest dose activity, negative = inhibition, most hits filed as inhibitors. AID 2546. Drosophila S2 Gal4-VP16 UAS-luciferase, luminescence, 20 h. hit rate 3.5% among 310,000;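 also: Gal4-VP16 expression switched on by copper sulfate through the metallothionein promoter; nearly all actives have a fitted effect of over 50% in size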
Tau FP inhib: inhibitors of human tau fibril formation. hit rate 0.39% among 280,000. K18 P301L tau heparin fibrillization, Alexa594 FP, 6 h. AID 1468. Potency, µM (doses to about 57.7 µM), without a hit: at the highest dose activity, negative = inhibition, actives largely listed as inhibitors. P10636; also: nearly all actives have a fitted effect of over 55% in size
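K18 P301L tau (15 uM unlabeled/0.24 uM Alexa 594-labeled, final) + compound + heparin 20 uM final; 100 mM NaOAc pH 7; 6 hr 37 C; ThT 30 uM final added, 1 hr RT; FP ex 555/em 632 nm.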
The depositor's hits bear a star; ? = inconclusive; · = no result shown; [ ] = another dose, or the depositor's remark. Hits are enriched below; roughly 7.3% of the tested compounds scored in any of these assays. Calls follow the shape of the dose curve; as a rule, active = well fitted curve in the direction sought with a large enough effect; inconclusive = small, poorly fitted or top-dose-only effect, or another doubt; inactive = no such curve, though single readings can be large; an effect the other way counts as inactive or inconclusive. % is scaled to controls: 0 for no effect and ±100 for the full control effect; potency is read from the fitted curve at half-maximal effect.

SMILES	Tau fluor counter	Tau ThT inhib	RORg inh	Gal4-VP16 FLuc	Tau FP inhib
COc1ccccc1CNc1cc(-c2ccccc2Cl)ncn1	·	·	-12.6%	0.4%	·
O=C1C(C2=C(O)c3ccccc3C2=O)=Nc2ccccc21	?	7.08µM*	-29.5%	?	?
COc1ccc(NS(=O)(=O)c2ccc(N3CCOCC3)c(NC(=O)c3ccc(OC)cc3)c2)cc1	-22.8%	-7.6%	9.0%	-6.1%	0.7%
COc1cccc2oc(SC)cc(=O)c12	-13.4%[126 µM]	?	31.6µM*	?	5.4%[126 µM]
CC(/C=C/c1ccc(N(C)C)cc1)=N/N=C1/NC(=O)CC(C(=O)Nc2ccc(Cl)cc2)S1 (configuration not stated)	8.91µM*[quencher]	7.94µM*	2.51µM*	8.91µM*	-3.0%
Cc1ccc2nc(-c3ccco3)c(Nc3ccc4c(c3)OCCO4)n2c1	?	-12.0%	·	·	5.5%
Cc1ccc(OCc2n[nH]c(=S)n2-c2ccccc2)cc1C	-11.5%	-15.1%	2µM*	?	-0.1%
CC(=O)Oc1ccc(N(C(C)=O)S(=O)(=O)c2cccs2)c2ccccc12	?	?	20µM*	?	-12.2%
O=C(Nc1nc2ccccc2n1CCN1CCOCC1)c1ccccc1	·	·	2.82µM*	3.55µM*	·
O=c1c2c3c(sc2nc(NCCO)n1CCc1ccccc1)CCCCC3	14.1µM*[quencher]	?	16.2%	-5.5%	?
CCCCOc1ccc(C(=O)N2CCNC(=O)C2)cc1	·	·	10.7%	0.4%	·
CCN(CC)CCOc1ccc2c(c1)C(=NO)c1cc(OCCN(CC)CC)ccc1-2	-1.0%	?	-23.2%	-16.7%	-3.1%
O=C(CCN1CCN(c2ccccc2)CC1)N/N=C/c1ccc(O)c(O)c1O	2.1%	7.2%	-0.6%	2.6%	-1.9%
Cc1cc(-c2n[nH]c(=S)n2Cc2ccccc2)cs1	-9.7%	-9.9%	5.62µM*	?	-0.9%
Cc1cc(C)nc(NC(=O)/C=C/c2ccccc2Cl)n1	-3.2%	-12.2%	?	2.2%	-10.4%
O=C(NC(=S)N1CCOCC1)c1cc2ccccc2o1	3.6%	1.5%	1µM*	3.16µM*	-2.2%
COc1cc(/C=N/Nc2nc3ccccc3[nH]2)cc(OC)c1O	15.8µM*[quencher]	11.2µM*	?	?	?
CCc1ccccc1NC(=O)c1nnn(-c2ccc(F)cc2)c1C	-25.0%	-14.0%	·	·	-6.1%
O=C(N=Nc1c(O)n(Cc2ccccc2)c2ccccc12)c1ccc(O)cc1	?	14.1µM*	?	-26.1%	-10.3%
COc1ccc(N)c2c1C(=O)c1ccccc1C2=O	-25.0%	15.8µM*	-28.1%	-23.2%	?
CC(C)NC(=S)N/N=C/c1ccc(N2CCOCC2)cc1	-15.7%	?	2.82µM*	4.47µM*	9.3%
COCCNC(=S)N/N=C/c1ccccc1C(=O)O	-3.9%	-3.3%	12.3%	0.1%	7.5%
CCCSc1nc(-c2ccc(OC)cc2)cc(-c2ccccc2OC)c1C#N	?	22.4µM*	·	·	25.1µM*
CCOC(=O)Cc1ccc(NC(=O)NC(C)c2c(-n3cccc3)sc(C)c2C)cc1 (configuration not stated)	?	-5.1%	·	·	?
Cc1nc(C(=O)NNC(=O)c2c(-c3c(Cl)cccc3Cl)noc2C)cs1	3.6%	-2.0%	2.82µM*	8.91µM*	3.6%
SMILES	Tau fluor counter	Tau ThT inhib	RORg inh	Gal4-VP16 FLuc	Tau FP inhib
CCc1ccccc1NC(=S)/N=C(\N)Nc1nc(C)c2cc(C)ccc2n1	6.4%	8.0%	2.82µM*	3.16µM*	5.5%
Cc1ccc(Nc2nc(C3CC3)cs2)cc1	?	?	?	-21.4%	5.6%
COC1=C2C[C@@H](C)C[C@H](OC)[C@H](O)[C@@H](C)/C=C(\C)[C@H](OC(N)=O)[C@@H](OC)/C=C\C=C(/C)C(=O)NC(=CC1=O)C2=O	·	·	?	-14.8%	·
CCCCC(=O)Nc1cc(Cl)ccc1C(=O)O	11.4%	9.0%	18.1%	-0.8%	5.8%
CCOC(=O)CCNC(=O)c1ccc2nc(C3CCCCC3)oc2c1	·	·	?	-5.3%	·
CCC/C(=N/NC(=O)c1cccc(Cl)c1)c1ccccc1	-9.1%	?	12.6µM*	?	-2.2%
CCC(=O)Nc1ccc(-c2cc(-c3ccccc3)nc(-c3ccc(NC(=O)CC)cc3)n2)cc1	?	-7.5%	8.91µM*	7.08µM*	11.2µM*
Clc1cccc(-c2ccc(C=Nc3ccc(N4CCOCC4)cc3)o2)c1Cl	?	12.6µM*	-11.2%	-11.6%	-24.0%
Cc1ccc(C(=O)Nc2nc(=O)n(C(=O)c3ccccc3Cl)s2)cc1	-29.0%	12.6µM*	3.8%	-1.5%	?
COc1cccc(NC(=O)CSc2nc3c(oc4ccccc43)c(=O)n2Cc2ccco2)c1	-20.1%	7.9%	·	·	?
COc1ccc(-n2nc(C(=O)NCc3ccc(F)cc3)c3c4ccccc4n(C)c3c2=O)cc1	-5.7%	-0.8%	·	·	-4.6%
Cc1ccccc1N1C(=O)CC(N(O)c2ccccc2)C1=O (configuration not stated)	-6.0%	-9.3%	0.0%	3.7%	-5.8%
O=C(CCN1CCOCC1)N/N=C/c1cc(Br)cc(Br)c1O	-17.8%	?	1.41µM*	5.01µM*	-0.8%
Cc1ccc(C(=O)NCC2CCCO2)cc1[N+](=O)[O-] (configuration not stated)	-5.1%	-6.4%	23.3%	5.4%	-8.3%
CCc1cccc(NC(c2ccccc2)c2nnc(-c3ccccc3F)o2)c1 (configuration not stated)	-20.5%	-11.2%	·	·	4.0%
CC(C)OC(=O)[C@H]1O[C@H](CCCCOCc2ccccc2)[C@@H](C)[C@H]2O[C@H]21	-17.8%	-14.1%	-2.8%	4.0%	0.2%
O=C1C(Cl)=C(N2CCOCC2)C(=O)N1c1cccc(Cl)c1	?	12.6µM*	?	?	28.2µM*
CN(C)c1ccc(/C=C/C(=O)c2cccnc2)cc1	?	5.01µM*	-14.1%	3.6%	3.7%
Oc1ccc(O)c(-c2cnns2)c1	-18.4%	?	3.16µM*	?	6.5%
Cc1cccc(Nc2nc(-c3ccc(F)cc3)cs2)n1	·	·	?	-12.5%	·
CC1Cc2ccccc2N1C(=O)CSc1nnc(-c2cccc(Cl)c2)o1 (configuration not stated)	-17.2%	-10.1%	·	·	6.0%
Cn1c(/C=C/c2ccc(Cl)cc2)nc2ccccc2c1=O	·	·	?	-8.0%	·
C/C(=N\NC(=S)Nc1ccccc1C)c1cc2ccccc2o1	?	?	1.26µM*	7.08µM*	4.4%
c1ccc(CNc2nc3ccccc3n2CCN2CCOCC2)nc1	-0.3%	-1.8%	3.4%	-4.9%	-2.7%
O=C(O)c1cccc(CN2C(=O)S/C(=C/c3ccccc3[N+](=O)[O-])C2=O)c1	-15.8%	?	6.8%	0.0%	?
CCOC(=O)C1CCN(C(=O)c2cc3c(ccc4ccccc43)o2)CC1	·	·	-38.7%	-2.7%	·
COCCCn1c(-c2ccco2)nc2ccccc2c1=O	-2.2%	-8.7%	0.8%	4.3%	6.5%
Cc1ccc(-n2c(C3CC3c3ccc(Cl)cc3)n[nH]c2=S)cc1 (configuration not stated)	-20.5%	?	2.82µM*	5.62µM*	6.2%

From PubChem
